# FMDV antiviral – blocks foot and mouth disease virus; 410,000 compounds, 1.2% hits; FMDV antiviral cell-based qHTS; AID 1159524; Potency, µM (doses to about 57.9 µM), for the others: at the highest dose activity change, negative = inhibition, actives largely listed as inhibitors; calls by dose curve; tested in HEK293T cells; note: read-out not given here; nearly all actives have a fitted effect of over 45% in size
# LASV entry inh – inhibitors of Lassa virus binding or cell entry | Lassa virus pseudotype entry inhibition, cell reporter | Potency, µM (highest dose often 37.9 µM), for inactives: at the highest dose activity change, negative = inhibition, most hits filed as inhibitors | 300,000 compounds, 1.2% hits; calls by dose curve; tested in HEK293 cells; note: nearly all actives have a fitted effect of over 50% in size
# Sm TGR inh – S. mansoni TGR enzyme inhibition. purified TGR, DTNB reduction, TNB absorbance 405 nm. Q962Y6. AID 485364. Potency, µM (series often up to 114 µM), without a hit: top-dose activity change, negative = inhibition, hits mostly inhibitors. 360,000 compounds, 3% hits; note: nearly all actives have a fitted effect of over 60% in size
#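 First, TGR (20 nM dispensed) and NADPH were mixed with compound. Second, a 15 min room-temperature incubation followed. Third, further NADPH and then DTNB were added to start the reaction. Finally, TNB absorbance was monitored kinetically.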
# RE007 growth inh – less growth of the S. pombe RE007 Vpr strain; S. pombe RE007 Vpr strain, BacTiter-Glo ATP luminescence, 24 h; Potency, µM (highest dose often 92.2 µM), inactives show at the top dose activity change, negative = less growth, actives largely listed as inhibitors; 360,000 compounds, 0.21% hits; AID 651644; active = well fitted falling curve with a large enough effect; inconclusive = small, poorly fitted or top-dose-only effect; inactive = no such curve, though single readings can be large or run the other way; note: nearly all actives have a fitted effect of over 50% in size
#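 Fission yeast strain RE007, carrying one chromosomally integrated HIV-1 vpr copy, was seeded at OD 0.01 in PMG+AL medium with 23 nL pinned compound. After 24 h at 30 °C and 99% humidity, viability was read by BacTiter-Glo luminescence.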
# Marburg entry inh – Marburg virus entry inhibition; Potency, µM (titrated, usually from 37.8 µM), without a hit: at the top dose activity change, negative = inhibition, hits mostly inhibitors; 300,000 compounds, 1.8% hits; Marburg virus pseudotyped entry inhibition, cell reporter; calls by dose curve; tested in HEK293 cells
# HCV inhibitor – inhibitors of hepatitis C virus infection; Huh7.5.1 HCVcc-Cre infection, luciferase reporter, 44 h; Potency, µM (doses to about 41.8 µM), without a hit: at the highest dose activity change, negative = inhibition, most hits filed as inhibitors; 340,000 compounds, 3.4% hits
#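 Reporter virus HCVcc-Cre (~0.5 moi) infects cells exposed to compound; seeding density 1,000 cells/well with 4 h settling beforehand. Luminescence, 15 sec read, taken 44 h post-infection following a 15 min RT substrate incubation.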
# * = called active by the depositor; ? = inconclusive; . = no result given; [ ] = remark or other dose. An excerpt weighted towards active compounds, which were near 7.2% of everything screened. Unless noted, calls come from the whole dose curve; as a rule, active = well fitted curve in the direction sought with a large enough effect; inconclusive = small, poorly fitted or top-dose-only effect, or another doubt; inactive = no such curve, though single readings can be large; an effect the other way counts as inactive or inconclusive. % is set by controls: 0 for no effect and ±100 for the full control effect; potency is the fitted concentration of half-maximal effect.
SMILES,FMDV antiviral,LASV entry inh,Sm TGR inh,RE007 growth inh,Marburg entry inh,HCV inhibitor
C[C@]12CC[C@@H]3c4ccc(O)cc4CC[C@H]3[C@@H]1CC[C@@H]2OC(=O)CCC(=O)O,-14%,3%,45µM*,1%[18.4 µM],-16%,5%[8.37 µM]
C#C[C@]1(O)CC[C@H]2[C@@H]3CCC4=CC(=O)CC[C@]4(C)[C@H]3CC[C@@]21C,-5%,2%,6%,10%,-1%,5%[8.37 µM]
Cc1ccccc1N1C(=O)NC(=O)/C(=C\c2cc(Br)c(N3CCOCC3)o2)C1=O,16µM*,3%,?,4%,?,-6%
Cc1ccc(NS(=O)(=O)c2cc(NC(=O)C(C)Oc3ccccc3)ccc2C)c(C)c1 (centres undefined),13%,?,-11%,1%,4.6µM*,?
Cc1ccc(N2C(=O)N(Cc3cc(=O)n4ccccc4n3)c3ccccc3S2(=O)=O)cc1Cl,-25%,-28%[46.1 µM],-5%,.,.,.
O=C(Nc1ccc(N2CCOCC2)cc1)c1cn2ccccc2n1,-77%,7.9µM*,0%,-25%,?,-5%
CC(C)COc1ccc(Br)cc1CNC(C)(C)C,-11%,.,-5%,1%,.,-29%
O=[N+]([O-])c1ccc(SCc2ccco2)cc1N1CCOCC1,9%,13%[46.1 µM],4%,-25%,-16%[46.1 µM],-24%
NS(=O)(=O)c1ccc(-c2ccc(C=C3C(=O)NC(=O)NC3=O)o2)cc1,4%,.,?,12%,.,-6%
CC(=O)OCCNc1cc(N2CCN(C)CC2)c2noc3c2c1C(=O)c1ccccc1-3,?,.,-23%,-10%,.,-11%
Cc1ccc(C(=O)Nc2ccc3ncccc3c2)cc1,14µM*,?,-11%,-8%,?,-23%
O=C(Nc1ccc(Nc2ccccc2)cc1)c1cc([N+](=O)[O-])ccc1Cl,?,.,-23%,-5%,.,11µM*
CCOC(=O)c1c(-c2ccccc2)oc2ccc(O)c(CN3CCN(C)CC3)c12,-22%,?,-10%,1%,?,13µM*
CSc1ccc(NC(=O)C2CCN(c3ncccn3)CC2)cc1,21%,6%[46.1 µM],3%,.,9%[46.1 µM],.
COc1ccccc1-c1cc2nc(-c3ccccc3)cc(N3CCN(C(=O)c4ccco4)CC3)n2n1,4.5µM*,.,.,1%,.,.
CC1(C)CC(C)(c2ccc(O)cc2O)N(c2ccc3ccccc3c2)C(=S)N1 (centres undefined),-2%,-4%,-14%,4%,-9%[46.1 µM],10µM*
CCOc1ccccc1CN(CCc1ccc2c(c1)OCO2)Cc1cc(OC)c(OC)cc1OC,-22%,?,-13%,.,10µM*,.
COc1ccc(C2/C=C\CN(S(=O)(=O)c3ccc(C)cc3)[C@H](Cc3ccccc3)C(=O)N2Cc2ccc(F)cc2)cc1 (some centres undefined),-4%,.,28µM*,1%,.,?
CCOC(=O)c1c(C)oc2cc(Cl)c(O)c(CN(C)C)c12,34%,13%,?,?,-10%[46.1 µM],?
CCCC1CC(C(=O)N[C@H](C(C)O)C2OC(SC)[C@@H](O)C(O)C2O)N(C)C1 (some centres undefined),-4%,.,.,.,.,.
Cc1ccc(N(CC(=O)NCCSc2ccccc2)S(=O)(=O)c2ccc(F)cc2)cc1,?,-13%[46.1 µM],2%,.,.,.
CN(C)c1ccc(CN2CCc3nc(N4CCN(c5ccccn5)CC4)ncc3C2)cc1,7.9µM*,?,-27%,.,.,.
CCC(C)(C)NC(=O)C(c1ccc(OC)cc1)N(C(=O)CCC(=O)Nc1cc(C)on1)c1cccc(F)c1 (centres undefined),-15%,7.1µM*,-2%,0%,?,?
CC(C)(C)C1CCC(=O)N(CCSc2ccccc2)CC1 (centres undefined),26%,.,-22%,4%,.,3.5µM*
CC(c1ccccc1)n1c(-c2cccs2)nc2c(c(=O)c3ccccc3n2C)c1=O (centres undefined),?,5%,-6%,-1%,1%,14µM*
SMILES,FMDV antiviral,LASV entry inh,Sm TGR inh,RE007 growth inh,Marburg entry inh,HCV inhibitor
Cn1c2ccccc2c2cc(C(=O)N3CCOc4ccc(C(C)(O)CCn5cccn5)cc4C3)ccc21 (centres undefined),-10%,.,.,.,.,.
O=C(Nc1ccc2oc(-c3cccnc3)nc2c1)c1ccc(-c2cccc(Cl)c2)o1,?,?,35µM*,.,.,.
CCC1CCCCN1Cc1nc(Cc2ccccc2Cl)no1 (centres undefined),-18%,0%,14%,2%,-13%[46.1 µM],-4%
Cc1cnc(-n2ncc(C(=O)NCC(C)(C)N3CCOCC3)c2C)nc1-c1cccs1,-2%,.,.,.,.,.
COC(=O)C1=C(c2ccc(F)cc2F)C[C@@H]2CC[C@H]1N2C(=O)N1CCC(O)(c2ccc(Cl)cc2)CC1,?,.,-6%,13%,.,?
CCOC(=O)c1c(C)[nH]c(C)c1C(=O)COC(=O)c1ccc(S(=O)(=O)N(CC)CC)cc1,?,?,5%,-6%,-26%,25µM*
O=C(CCCn1c(=O)c2sccc2n(Cc2c(F)cccc2Cl)c1=O)NCc1ccccc1,-20%,4%[46.1 µM],18%,.,15%[46.1 µM],.
COc1cc(-c2cnc3ccccc3c2)cc2c1OCCN(C(=O)CCn1nc(C)cc1C)C2,-10%,.,.,.,.,.
O=C(CCCCn1c(=O)c2ccccc2n(CC(=O)Nc2ccc(F)cc2F)c1=O)NCc1ccccc1Cl,-16%,-6%[46.1 µM],0%,.,0%[46.1 µM],.
Cn1c2ccccc2c(=O)c2c(=O)n(-c3ccc(F)cc3)c(-c3cccs3)nc21,0%,11%[46.1 µM],-8%,-20%,13%[46.1 µM],-13%
CC(=O)N[C@@H](C)c1nc2ccccc2n1CCCN1CCN(c2nc(-c3ccc(C)cc3)cs2)CC1,0%,.,2%,-5%,.,3.5µM*
Cc1ccc(-c2ccc(C(=O)NCc3ccccc3)o2)c2ccccc12,-1%,6.5µM*,40µM*,-11%,34%,?
CCn1nc(C(=O)Nc2ccc(Cl)c(S(=O)(=O)N3CCOCC3)c2)c2ccccc2c1=O,?,?,-5%,-2%,-17%[46.1 µM],11µM*
C=CCc1ccccc1OCC(O)CN1CCN(C(=O)OCC)CC1 (centres undefined),-14%,-4%,40µM*,3%,5%,26%
COC(=O)C1=C(c2c(C)noc2C)C[C@@H]2CC[C@H]1N2C(=O)NC1CC1,-7%,.,-4%,-1%,.,0%
CCOC(=O)c1ccc2c(c1)C1C=CCC1C(C(=O)O)N2 (centres undefined),.,.,7.9µM*,.,-1%,.
Cc1c(N=C2C=CC(=O)c3ccccc32)c(=O)n(-c2ccccc2)n1C,35µM*,-2%,13µM*,?,?,-4%
CC1(C)Cc2c(sc3[nH]c(=S)n(Cc4ccco4)c(=O)c23)CO1,.,?,-24%,-4%,-8%,13%
COc1ccc(/C=C2/SC(=O)N(CCC(=O)Nc3ccc(C)cc3)C2=O)cc1OC,.,.,5%,.,-1%,4%
COc1ccc(F)c(CN2CCC3(CCC(CNC(=O)c4cc(C)nn4C)O3)CC2)c1 (centres undefined),-24%,.,.,.,.,.
Cc1ccc(CN2C[C@H](Sc3ccccn3)C[C@H]2C(=O)Nc2ccc3sc(C)nc3c2)cc1,4%,.,.,.,.,.
